This is an account of results in PubChem BioAssay.

Active and inactive are the calls of the source.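 The calls were made as follows, unless noted: active = inhibition above 20% together with a positive visual image hit; inconclusive = visual image hit but inhibition not above 20%; inactive = no visual image hit.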

Assay [1] can be described thus: inhibitors of TNFa-induced NFkB p65 translocation, primary screen, imaging, HUVEC, MLSMR starter and 10KST1 sets (AID 438).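 Also: compound added about 3h40 before a 20 min TNFalpha stimulation.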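 As to inhibition: signal is the nuclear over cytoplasmic p65 intensity ratio per well.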 The following applies: HUVEC TNFa-induced p65 nuclear translocation; cell count: measured here: nuclei count (cytotoxicity indicator), at 2.08 µM; inhibition: at 2 µM, stronger effect = higher value, 0% TNFa-plus-vehicle, 100% no-TNFa wells.
Assay [2] in a line: reduction of polyQ htt aggregates in cells – imaging, exon1htt(103Q)mCFP cells, high-content imaging, primary screen (AID 483;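 active = visual image review flags a hit and inhibition of aggregation exceeds 20%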;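 also: compound exposure lasted 3 days before fixation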;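 as to nuclei count: percent of the per-plate median nuclei count of sample wells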). The settings on record: exon1htt(103Q)mCFP cell line, aggregate imaging, at 2 µM; inhibition of aggregation: stronger effect = higher value; nuclei count: measured here: cell count, toxicity.
The nature of assay [3]: endothelial E-selectin expression blockers – imaging, HUVEC, immunofluorescence, MLSMR starter and 10KST1 sets, primary screen (AID 487;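 active = visually confirmed hit in the image check and inhibition above 20%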;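 as to inhibition: signal is fraction of cell area covered by stained E-selectin grains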;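 as to nuclei count: 100% = median nuclei count of all wells on the same plate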). The settings on record: HUVEC TNFalpha-induced E-selectin immunofluorescence imaging, at 2 µM; inhibition: stronger effect = higher value; nuclei count: measured here: cell number, toxicity.
Assay [4] addresses Voltage-gated potassium channel subunit beta-2 (Rattus norvegicus) (UniProt P62483). Nature of the assay: inhibitors of rat Kvbeta2 reductase activity – biochemical, NADPH fluorescence, primary screen (AID 622;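 active = fluorescence slope higher than the sample average by over 3 SD, cut at about -0.22 in these data, passing the limit was not always enough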;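 also: slope of raw intensity against log time taken from 70 to 1610 s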). The following applies: recombinant KvBeta, 4-cyanobenzaldehyde reduction, at 10 µM, stronger effect = higher value.
Assay [5] has the same target. Nature of the assay: enhancers of rat Kvbeta2 NADPH turnover – biochemical, NADPH fluorescence, primary screen (AID 623;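 active = NADPH fluorescence slope more negative than the mean of all samples by about 3 SD, 99.7% confidence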;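 also: fluorescence intensity change per second fitted from 20 to 320 s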). The settings on record: Recombinant KvBeta, NADPH fluorescence decrease slope, 10 min; at 10 µM; stronger effect = lower value.
Assay [6] addresses Alpha-2C adrenergic receptor (Homo sapiens) (UniProt P18825). Nature of the assay: compounds altering alpha2C-coupled GIRK flux – cell-based, HEK293 alpha2C/GIRK1/2, thallium flux, primary screen (AID 624;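 active = fluorescence slope after compound addition differing from the mean of all screened samples at 99.7% confidence, in either direction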;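 also: slope of fluorescence ratio to pre-addition baseline per second over 15 to 24 s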). The settings on record: thallium flux BTC fluorescence, at 10 µM, actives lie on both sides.
A short description of assay [7]: blockers of RIG-like receptor reporter activation – cell-based, Sendai virus stimulus, luciferase, 10K MLSCN set, TLR/RLR signaling modifier project, primary screen (AID 602276;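 active = inhibition at or above 50% at 10 µM; inactive = inhibition below 50%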;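 also: firefly luciferase from ISG56 promoter only with Renilla not read in this screen; 0% = Sendai virus plus DMSO and 100% = medium plus DMSO without virus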). The settings on record: HEK293 RL24 IRF3 luciferase reporter, at 10 µM, stronger effect = higher value. On the technique in general: Reporter assays use an easily measured gene product as a stand-in for the process of interest.

Assay [8] can be described thus: TLR3 IRF3 reporter activation blockers – cell-based, poly I:C stimulus, luciferase, 10K MLSCN set, primary screen (AID 602277;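 active = inhibition of the reporter signal at or above 50%; inactive = inhibition below 50%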). The following applies: HEK293-TLR3 RL24 IRF3 luciferase reporter, at 10 µM, stronger effect = higher value.

Sequence of Alpha-2C adrenergic receptor (Homo sapiens) (P18825 whole entry, looked up): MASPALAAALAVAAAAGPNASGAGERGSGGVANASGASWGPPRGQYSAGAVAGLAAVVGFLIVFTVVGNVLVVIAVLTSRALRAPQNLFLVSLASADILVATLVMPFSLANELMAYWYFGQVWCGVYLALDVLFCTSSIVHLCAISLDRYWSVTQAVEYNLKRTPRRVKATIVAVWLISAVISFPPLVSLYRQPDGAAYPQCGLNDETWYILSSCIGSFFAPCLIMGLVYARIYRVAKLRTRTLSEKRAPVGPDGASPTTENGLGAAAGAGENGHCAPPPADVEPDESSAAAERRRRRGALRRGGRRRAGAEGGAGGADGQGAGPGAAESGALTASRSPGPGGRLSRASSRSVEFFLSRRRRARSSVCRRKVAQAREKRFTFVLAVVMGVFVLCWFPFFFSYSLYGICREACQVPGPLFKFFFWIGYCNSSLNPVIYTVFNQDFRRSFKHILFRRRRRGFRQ
Sequence of Voltage-gated potassium channel subunit beta-2 (Rattus norvegicus) (P62483 whole entry, looked up): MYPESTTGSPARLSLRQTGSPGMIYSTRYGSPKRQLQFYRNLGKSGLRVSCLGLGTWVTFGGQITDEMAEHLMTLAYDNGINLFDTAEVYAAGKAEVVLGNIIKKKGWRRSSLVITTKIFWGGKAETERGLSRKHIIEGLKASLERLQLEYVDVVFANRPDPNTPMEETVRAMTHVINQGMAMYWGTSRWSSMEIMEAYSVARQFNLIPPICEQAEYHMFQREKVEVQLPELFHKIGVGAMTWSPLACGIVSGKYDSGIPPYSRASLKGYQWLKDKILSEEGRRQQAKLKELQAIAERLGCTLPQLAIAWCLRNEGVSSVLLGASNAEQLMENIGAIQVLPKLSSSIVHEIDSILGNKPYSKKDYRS

As to `CC1=C(C(=O)N2CCCCC2)C2(CCC(C)CC2)OC1=O` (centres undefined), the cell count in assay [1] turned out to be 759. Moreover, the inhibition in assay [1] was -1.1% (inactive); in assay [3], -27.8% (inactive); in assay [7] it was 15.2% (inactive); in assay [8], 20.4% (inactive). Besides, in assay [2], the inhibition of aggregation was -11.5% (inactive). Further, the values for the nuclei count in assay [2] and in assay [3] were 118% and 120%, respectively. Further, the fluorescence slope in assay [4] is -0.524 (inactive). For the same molecule, in assay [5], the NADPH fluorescence slope is -1.1e-05 (inactive). In addition, the slope in assay [6] was 0.00741 (inactive).
`N#Cc1c(N)c(C(=O)c2ccccc2)n2c1CCCC2`: in assay [1], the cell count worked out at 270. Also, the inhibition is -3.7% (inactive) in assay [1], -11.6% (inactive) in assay [3], -3.25% (inactive) in assay [7] and 14.6% (inactive) in assay [8]. Besides, the inhibition of aggregation in assay [2] was -10.6% (inactive). Moreover, the results for the nuclei count in assay [2] and in assay [3] were 86.4% and 96.6%, respectively. The fluorescence slope in assay [4] was -0.46 (inactive). In addition, in assay [5], the NADPH fluorescence slope was -1.7e-05 (inactive). For the same molecule, the slope in assay [6] was 0.006 (inactive).
As for `CC(C)COc1ccc(C2NC(=O)NC2=O)cc1` (centres undefined), the cell count in assay [1] stood at 718. Further, the inhibition is -10.2% (inactive) in assay [1], 74.1% (inactive) in assay [3], 1.04% (inactive) in assay [7] and 19.9% (inactive) in assay [8]. Also, in assay [2], the inhibition of aggregation was -12.5% (inactive). For the same molecule, the nuclei count was 117% in assay [2] and 91.5% in assay [3]. Further, the fluorescence slope in assay [4] is -0.452 (inactive). Further, the NADPH fluorescence slope in assay [5] is -2.2e-05 (inactive). For the same molecule, the slope in assay [6] was 0.00367 (inactive).
Regarding `CCc1ccccc1OCCCCN1CCCC1`, the cell count in assay [1] is 454. Also, the inhibition is -4.1% (inactive) in assay [1], -88.7% (inactive) in assay [3], -4.55% (inactive) in assay [7] and -12.9% (inactive) in assay [8]. Besides, the inhibition of aggregation in assay [2] is 10.6% (inactive). Further, the nuclei count in assay [2] is 89.5%; in assay [3] it was 75.1%. In addition, the fluorescence slope in assay [4] was -0.518 (inactive). Besides, in assay [5], the NADPH fluorescence slope is -4.4e-05 (inactive). Also, the slope in assay [6] was 0.00548 (inactive).
`COC(=O)c1cn(NC(=O)C2CCCO2)c(=O)c2ccccc12` (centres undefined): the cell count in assay [1] amounted to 415. For the same molecule, the inhibition in assay [1] was -2.5% (inactive); in assay [3] it was -39.1% (inactive); in assay [7], 11.6% (inactive); in assay [8] it was 20.9% (inactive). Further, the inhibition of aggregation in assay [2] is 12.6% (inactive). Moreover, the values for the nuclei count in assay [2] and in assay [3] were 103% and 89.7%, respectively. In assay [4], the fluorescence slope is -0.462 (inactive). Also, in assay [5], the NADPH fluorescence slope was -3.7e-05 (inactive). The slope in assay [6] was 0.0068 (inactive).
As for `CCCOc1ccc(S(=O)(=O)NCCCN2CCOCC2)c2ccccc12`, the cell count in assay [1] was determined as 402. Besides, the inhibition is 5.8% (inactive) in assay [1], -43.1% (inactive) in assay [3], 16% (inactive) in assay [7] and 13.7% (inactive) in assay [8]. The inhibition of aggregation in assay [2] is -33.7% (inactive). Also, the nuclei count in assay [2] came out at 106%; in assay [3], 118%. Besides, the fluorescence slope in assay [4] is -0.418 (inactive). The NADPH fluorescence slope in assay [5] is -4.8e-05 (inactive). Besides, in assay [6], the slope was 0.00402 (inactive).
With `CC(C)COC(=O)C1C2C=CC3(CN(C(C)c4ccc(Br)cc4)C(=O)C13)O2` (centres undefined), the cell count in assay [1] is 477. Also, the inhibition in assay [1] was -10.8% (inactive); in assay [3] it was -32.2% (inactive); in assay [7], 11.4% (inactive); in assay [8], 28.5% (inactive). Also, in assay [2], the inhibition of aggregation is 28.1% (inactive). The values for the nuclei count in assay [2] and in assay [3] were 78.4% and 86.6%, respectively. Besides, the fluorescence slope in assay [4] is -0.532 (inactive). In assay [5], the NADPH fluorescence slope is -3.6e-05 (inactive). Also, the slope in assay [6] is 0.00795 (inactive).
As to `Cc1c(Cl)cnc(NC(=O)COC(=O)C(NC(=O)c2ccco2)C(C)C)c1Cl` (centres undefined), the cell count in assay [1] was 362. Also, the inhibition was 7.4% (inactive) in assay [1], -17.2% (inactive) in assay [3], 6.87% (inactive) in assay [7] and 5.64% (inactive) in assay [8]. Further, in assay [2], the inhibition of aggregation is -2.1% (inactive). For the same molecule, the nuclei count in assay [2] is 80.5%; in assay [3], 112%. Moreover, the fluorescence slope in assay [4] is -0.584 (inactive). The NADPH fluorescence slope in assay [5] was -3.9e-05 (inactive). Besides, in assay [6], the slope was 0.00552 (inactive).
As for `CN(C)c1nc(Oc2ccc(=O)n(C)n2)nc(N2CCOCC2)n1`, in assay [1], the cell count worked out at 306. For the same molecule, the inhibition in assay [1] is 0.5% (inactive); in assay [3] it was 31.4% (inactive); in assay [7] it was 16.8% (inactive); in assay [8] it was 10.1% (inactive). Further, the inhibition of aggregation in assay [2] is 17.6% (inactive). The nuclei count stood at 93.3% in assay [2] and 96.5% in assay [3]. In addition, the fluorescence slope in assay [4] was -0.632 (inactive). In assay [5], the NADPH fluorescence slope was 1.5e-05 (inactive). Besides, in assay [6], the slope is 0.00286 (inactive).

By inhibition is commonly meant the change of the read-out against control, counted positive when it falls.
